Bioassay records deposited in PubChem by The Scripps Research Institute Molecular Screening Center.
Compounds with a hit are over-represented: about 3.5% of the library has one in this group of screens.
MITF inh = blocks human microphthalmia-associated transcription factor; 650,000 tested, 0.91% active; AlphaScreen MITF homodimerization, bead proximity signal; inhibition, % at 2.6 µM; in the data active = inhibition above about 50%;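 note: 0% = vehicle wells with protein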
GPR151 activ = human GPR151 activation; Q8TDV0; PathHunter beta-arrestin GPR151 cells, luminescence; activation, % at 11.2 µM; 650,000 tested, 1% active; in the data active = activation above about 4.9%;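 note: 0% = median of compound wells and 100% = cells with positive control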
Target sequence (Q8TDV0 whole entry, looked up): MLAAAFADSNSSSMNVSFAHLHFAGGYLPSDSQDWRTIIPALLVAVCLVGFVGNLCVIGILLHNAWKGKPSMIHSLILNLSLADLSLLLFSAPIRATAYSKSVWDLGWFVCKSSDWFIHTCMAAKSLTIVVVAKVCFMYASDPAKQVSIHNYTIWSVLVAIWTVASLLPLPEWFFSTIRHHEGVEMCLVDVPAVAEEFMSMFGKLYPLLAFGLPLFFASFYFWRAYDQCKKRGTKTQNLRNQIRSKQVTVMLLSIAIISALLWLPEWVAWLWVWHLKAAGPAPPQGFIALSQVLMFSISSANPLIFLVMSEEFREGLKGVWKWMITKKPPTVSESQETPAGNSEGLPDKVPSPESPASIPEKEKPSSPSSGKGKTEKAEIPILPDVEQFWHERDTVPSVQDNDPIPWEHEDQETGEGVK
TEAD-YAP inh = TEAD-YAP interaction inhibition; 640,000 tested, 1.4% active; inhibition, % at 9.12 µM; HEK-TIYL cells, TEAD-Gal4/YAP UAS-luciferase luminescence; in the data active = inhibition above about 32%;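 note: 0% = median of test compound wells and 100% = reference inhibitor wells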
FBW7 act = activators of human E3 ligase FBW7; Q969H0; normalized activity (activation), % at 26.1 µM; AlphaScreen FBW7–phospho-cyclin E peptide binding, activator screen; AID 1259310; 650,000 tested, 0.13% active; in the data active = normalized activity above about 1.9%;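 note: purified mutant Fbw7 with reduced substrate affinity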
MITF confirm = human MITF inhibition, confirmation | shares compounds with MITF inh | AlphaScreen MITF homodimerization, biotin/His-MITF beads | inhibition, % at 2.6 µM | 4,700 tested, 16% active;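 active = inhibition above a cutoff derived from the DMSO control wells, cut at about 28% in these data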;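 note: 0% = MITF dimer wells with DMSO only; inhibitors lower the bead chemiluminescence by keeping MITF from dimerizing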
AlphaScreen DR = AlphaScreen optical interference, dose response counter-screen; 480 tested, 6% active; AlphaScreen optical interference counterscreen, cell-free; IC50, µM; shares compounds with MITF inh; AID 1259373; call rule not given here
AlphaScreen intf2 = counter-screen: compounds optically interfering with AlphaScreen; LysRS AlphaScreen counterscreen, signal interference, triplicate; inhibition, % at 2.6 µM; shares compounds with MITF inh; 4,700 tested, 7.6% active; AID 1259376;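 active = inhibition above a cutoff derived from the DMSO control wells, cut at about 30% in these data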
* hit, by the source's call.

For Cc1cc(C)nc(SCc2ccc(C(=O)NN3Cc4ccccc4C3=N)cc2)n1 the results were MITF inh 14, GPR151 activ -1, TEAD-YAP inh 10 and FBW7 act 0.
COC(=O)c1ccccc1NC(=S)NC(=O)c1ccc(F)cc1 was read as MITF inh -4, GPR151 activ 0, TEAD-YAP inh 3 and FBW7 act 0.
`O=C(/C=C/c1cccs1)N1CCN(c2ccc(-c3ccccn3)nn2)CC1` gave MITF inh 56*, GPR151 activ 1, TEAD-YAP inh -8, FBW7 act -1, MITF confirm 104* and AlphaScreen intf2 101*.
`Cc1cc(C)c(C)c(S(=O)(=O)N2CCN(CC(O)COCc3ccco3)CC2)c1C` (stereo unspecified) gave MITF inh 51*, GPR151 activ -1, TEAD-YAP inh -3, FBW7 act 0, MITF confirm 7 and AlphaScreen intf2 12.
For CCOC1(OCC)N=C(N)C2(C#N)C(c3ccc(NC(C)=O)cc3)C12C#N (stereo unspecified) the results were MITF inh 55*, GPR151 activ -1, TEAD-YAP inh -1, FBW7 act 0, MITF confirm 4 and AlphaScreen intf2 2.
Screening O=C(NCc1ccc2c(c1)OCO2)C1(S(=O)(=O)c2ccc(Cl)cc2)CC1 returned MITF inh 88*, GPR151 activ 1, TEAD-YAP inh 10, FBW7 act 0, MITF confirm -2 and AlphaScreen intf2 -4.
For CCC(C)n1c(SCc2c(F)cccc2Cl)nc2ccsc2c1=O (stereo unspecified) the results were MITF inh 17, GPR151 activ 1, TEAD-YAP inh -2 and FBW7 act 0.
Screening CC(C)CNc1nccn2c(-c3cccc(O)c3)cnc12 returned MITF inh -2, GPR151 activ 0, TEAD-YAP inh -6 and FBW7 act 0.
For COc1ccccc1C1(O)CC2CCC(C1)N2C(=O)c1cccnc1 (stereo unspecified) the results were MITF inh 73*, GPR151 activ -1, TEAD-YAP inh 10, FBW7 act 0, MITF confirm 8 and AlphaScreen intf2 16.
`COc1ccc(OC)c(CN2CCN(C3CCC(c4ccccc4)CC3)CC2)c1` (stereo unspecified) gave MITF inh 54*, GPR151 activ 0, TEAD-YAP inh -4, FBW7 act 0, MITF confirm -2 and AlphaScreen intf2 10.
`Cc1ccc(NS(=O)(=O)c2cn(C)c(=O)n(C)c2=O)cc1C` gave MITF inh -5, GPR151 activ 2, TEAD-YAP inh -3 and FBW7 act 0.
Nc1ccc2nc(-c3ccc([N+](=O)[O-])cc3)[nH]c2c1 was read as MITF inh 3, GPR151 activ -5, TEAD-YAP inh -13 and FBW7 act 0.
COCCNCCOCCOc1ccc(C)cc1[N+](=O)[O-] was read as MITF inh 58*, GPR151 activ -1, TEAD-YAP inh -8, FBW7 act 0, MITF confirm 11 and AlphaScreen intf2 10.
For Cc1ccc(C)c(NNC(=O)C(=O)NNc2cc(C)ccc2C)c1 the results were MITF inh 51*, GPR151 activ 1, TEAD-YAP inh -2, FBW7 act 0, MITF confirm 2 and AlphaScreen intf2 -4.
O=C(CCC1=NNC(=O)CC1)NCCN1Cc2ccccc2OC(c2ccccc2F)C1 (stereo unspecified) was read as MITF inh 5, GPR151 activ 1, TEAD-YAP inh 0 and FBW7 act 0.
For O=c1oc(-c2ccccc2F)nc2sc3c(c12)CCCC3 the results were MITF inh 8, GPR151 activ 0, TEAD-YAP inh 0 and FBW7 act 0.
For CC1CN(C2CCN(S(=O)(=O)c3ccc4ccccc4c3)CC2)CC(C)O1 (stereo unspecified) the results were MITF inh 52*, GPR151 activ 0, TEAD-YAP inh 0, FBW7 act 0, MITF confirm 3 and AlphaScreen intf2 7.
C/C(=C\C1=NC(C)(C)Cc2ccccc21)NO was read as MITF inh 9, GPR151 activ -1, TEAD-YAP inh 6 and FBW7 act 0.
`Brc1cccc(OCCN2CCNCC2)c1` gave MITF inh 29, GPR151 activ -2, TEAD-YAP inh -10 and FBW7 act -1.
Screening c1ccc(-c2ccc(SCc3cccnc3)nn2)nc1 returned MITF inh 85*, GPR151 activ -3, TEAD-YAP inh -29, FBW7 act -2, MITF confirm 99* and AlphaScreen intf2 100*.
For O=[N+]([O-])c1ccc(N2CCN(CCOCCO)CC2)c([N+](=O)[O-])c1 the results were MITF inh 56*, GPR151 activ -1, TEAD-YAP inh -2, FBW7 act 0, MITF confirm -5 and AlphaScreen intf2 -3.
For Cc1ccc(CCn2c(C)c(C)c3ccccc32)cn1 the results were MITF inh 9, GPR151 activ 3, TEAD-YAP inh -3 and FBW7 act 1.
`C/C=C/COC(=O)C1=C(C)NC(=O)NC1c1ccc(Br)cc1` (stereo unspecified) gave MITF inh 7, GPR151 activ 1, TEAD-YAP inh 31 and FBW7 act 0.
Screening COc1ccc(NC(=O)c2cc(OC)c(OC)c(OC)c2Br)cc1Cl returned MITF inh 9, GPR151 activ 2, TEAD-YAP inh 12 and FBW7 act 1.
Screening O=C(NCC1Cc2cc(-c3cnccn3)ccc2O1)c1cccc(N2CCCC2=O)c1 (stereo unspecified) returned MITF inh 52*, GPR151 activ -1, TEAD-YAP inh 5, FBW7 act 1, MITF confirm 19 and AlphaScreen intf2 15.
Screening COc1ccc(C2C3=C(CCC(C)(C)C3=O)OC3=C2C(=O)C(C)(C)CC3)cc1 returned MITF inh -3, GPR151 activ -1, TEAD-YAP inh -4 and FBW7 act 0.
Screening COc1cccc(/C=C/C(=O)c2c(C)cc(C)[nH]c2=O)c1O returned MITF inh 2, GPR151 activ 0, TEAD-YAP inh 1 and FBW7 act 0.
Screening CCn1c2ccccc2c2cc(CN3CCN(Cc4ccc(SC)cc4)CC3)ccc21 returned MITF inh 63*, GPR151 activ -1, TEAD-YAP inh 12, FBW7 act 0, MITF confirm 13 and AlphaScreen intf2 19.
`Cn1cc(CC(=O)N2CCN(c3ccc(-c4ccccn4)nn3)CC2)c2ccccc21` gave MITF inh 122*, GPR151 activ -3, TEAD-YAP inh 42*, FBW7 act -1, MITF confirm 108* and AlphaScreen intf2 101*.
`Cc1ccc(CSc2nc3ccsc3c(=O)n2-c2ccc(Cl)c(C)c2)cc1` gave MITF inh 5, GPR151 activ 1, TEAD-YAP inh 2 and FBW7 act 0.
